The values below come from PubChem BioAssay (NCATS).

Experiment [1] deals with Glucocorticoid receptor (Homo sapiens) (UniProt P04150). The experiment can be described thus: GR-EFC Redistribution (AID 451; calls by dose curve; also: potency is read from the fitted curve at half-maximal effect). The following applies: CHO-K1 GR-EFC translocation, beta-gal luminescence, 2 h. Summed up:
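CHO-K1 cells stably expressing nuclear-localized β-gal enzyme acceptor and GR fused C-terminally to the enzyme donor fragment; ligand-driven nuclear translocation restores β-gal by complementation. Compounds titrated up to 46 uM final, 2 h at 37 °C; luminescence read.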

In experiment [2] the target is Mitogen-activated protein kinase 10 (Mus musculus) (UniProt Q61831). The experiment can be described thus: JNK3 AlphaScreen Assay (AID 530; active = well fitted curve in either direction with a large enough effect, not every such curve was filed as active;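 also: kinase came from lysate of stimulated human HepG2 cells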; also: potency is read from the fitted curve at half-maximal effect). The conditions noted are these: JNK3 lysate, c-Jun phosphorylation; series mostly up to 25.6 µM. Summed up: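 Biotinylated GST-cJun(1-79) served as substrate for JNK3 in HepG2 lysates stimulated with IL-1beta and TNF-alpha. ATP was 10 uM final, pH 7.6. Ser73 phosphorylation was quantified by AlphaScreen (680 nm excitation).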

Experiment [3] in a line: Cell Viability - N2a (AID 540). Also: nearly all actives have a fitted effect of over 45% in size. Also: potency is read from the fitted curve at half-maximal effect.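 As to activity change, negative = cytotoxicity: plate controls were DMSO alone for no effect and tamoxifen control for full effect.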 The following applies: N2a mouse neuroblastoma cell viability; activity change, negative = cytotoxicity: at 92.2 µM (top of the series). An outline of the steps:
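N2a mouse neuroblastoma, 1500 cells/well, 5 hr settle; compound 40 hr, 37 °C; CellTiter-Glo 20 min RT; luminescence; Hill-fit AC50.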

Experiment [4] is described as follows: Cell Viability - NIH 3T3 (AID 541).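 Also: cells exposed to compound for 40 hours; nearly all actives have a fitted effect of over 25% in size.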 Also: potency is read from the fitted curve at half-maximal effect.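 As to activity change, negative = cytotoxicity: plate controls were DMSO alone for no effect and tamoxifen positive control for full effect.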 The conditions noted are these: NIH 3T3 cell viability, qHTS; activity change, negative = cytotoxicity: at 92.2 µM (top of the series). An outline of the steps: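 qHTS format; 40 hr compound exposure, 37 °C; CellTiter-Glo luminescence (cellular ATP) read-out after 20 min at RT. Decrease in ATP = cytotoxicity; AC50 from standard Hill fit.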

Experiment [5] can be described thus: Cell Viability - H-4-II-E (AID 543).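 Also: cells exposed to compound for 40 hours; nearly all actives have a fitted effect of over 35% in size.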 Also: potency is read from the fitted curve at half-maximal effect. The conditions noted are these: H-4-II-E rat hepatoma viability; series mostly up to 92.2 µM. Summed up: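 qHTS, rat hepatoma H-4-II-E, 1500 cells/well; 40 hr compound exposure, 37 °C; CellTiter-Glo ATP luminescence after 20 min RT; AC50 by standard Hill fit.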
Experiment [6] is described as follows: Cell Viability - SH-SY5Y (AID 544).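 Also: cells exposed to compound for 40 hours; nearly all actives have a fitted effect of over 55% in size.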 The following applies: SH-SY5Y neuroblastoma cell viability. An outline of the steps:
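SH-SY5Y, 1500 cells/well, 5 hr pre-incubation 37 °C; cpd 40 hr 37 °C; CellTiter-Glo 20 min RT; luminescence (ATP) read. qHTS concentration-response, Hill fit → AC50. Tamoxifen, doxorubicin as positive controls.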

Experiment [7] is described as follows: Cell Viability - Renal Proximal Tubule (AID 545).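 Also: cells exposed to compound for 40 hours; nearly all actives have a fitted effect of over 40% in size.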 The following applies: renal proximal tubule cells viability, primary cells of rat origin; series mostly up to 91.7 µM. Summed up: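 Primary rat renal proximal tubule cells (1000/well) were treated with compounds for 40 hr at 37 °C in complete medium. Intracellular ATP was measured by CellTiter-Glo luminescence, and AC50 values came from Hill-equation fits of concentration-response data.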

The nature of experiment [8]: Cell Viability - Mesenchymal (AID 546).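 Also: cells exposed to compound for 40 hours before reading.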 The conditions noted are these: mesenchymal cells viability, qHTS; series mostly up to 91.7 µM. An outline of the steps: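 In this qHTS cytotoxicity format, glomerulus-derived human mesenchymal kidney cells received compound for 40 hr, then luciferase-based ATP quantitation. Concentration-response data were fitted with the Hill equation.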

Experiment [9] in a line: Cellular Toxicity (caspase-3) HepG2 (AID 654).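 Also: cells exposed to compound for 16 hours before reading; 0% = DMSO alone and 100% = caspase signal from 100 µM tamoxifen.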 The conditions noted are these: HepG2 caspase-3 activation, luminescence; series mostly up to 92.2 µM. An outline of the steps:
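Luminescent Caspase-Glo 3/7 readout after 16 hr compound exposure of human hepatocellular carcinoma HepG2 cells at 37 °C; qHTS concentration-response, normalized DMSO = 0%, 100 uM tamoxifen = 100%; AC50 by standard Hill equation.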

Experiment [10] can be described thus: Cellular Toxicity (caspase-3) Jurkat (AID 655).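 Also: cells exposed to compound for 16 h at 37 °C before reading.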 The conditions noted are these: Jurkat caspase-3 activation, luminescence, DMSO = 0%, tamoxifen = 100%; series mostly up to 92.2 µM. An outline of the steps: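 Jurkat cells (5000/well) in complete medium were treated with compounds for 16 hr at 37 °C, then Caspase-Glo 3/7 luminescence was read after 20 min at room temperature. Data normalized to DMSO (basal) and 100 uM tamoxifen (100%); AC50 from Hill fit.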

Where [11] appears, read: viability change, negative = cytotoxic: at 92.2 µM (top of the series).

Several values for one entry are separate records, joined by “and”; a condition that tells them apart may be missing. Equal entries are not always repeated. Values without a mark were called inactive. Records with an inconclusive call do not appear. More than one record can exist for a structure, and the calls need not agree. Activity calls are given as the source filed them. Unless noted, calls follow the shape of the dose curve; as a rule, active = well fitted curve in the direction sought with a large enough effect; inconclusive = small, poorly fitted or top-dose-only effect, or another doubt; inactive = no such curve, though single readings can be large; an effect the other way counts as inactive or inconclusive.

Chain of Glucocorticoid receptor (Homo sapiens) (P04150 whole entry, looked up, the tested form may be a part): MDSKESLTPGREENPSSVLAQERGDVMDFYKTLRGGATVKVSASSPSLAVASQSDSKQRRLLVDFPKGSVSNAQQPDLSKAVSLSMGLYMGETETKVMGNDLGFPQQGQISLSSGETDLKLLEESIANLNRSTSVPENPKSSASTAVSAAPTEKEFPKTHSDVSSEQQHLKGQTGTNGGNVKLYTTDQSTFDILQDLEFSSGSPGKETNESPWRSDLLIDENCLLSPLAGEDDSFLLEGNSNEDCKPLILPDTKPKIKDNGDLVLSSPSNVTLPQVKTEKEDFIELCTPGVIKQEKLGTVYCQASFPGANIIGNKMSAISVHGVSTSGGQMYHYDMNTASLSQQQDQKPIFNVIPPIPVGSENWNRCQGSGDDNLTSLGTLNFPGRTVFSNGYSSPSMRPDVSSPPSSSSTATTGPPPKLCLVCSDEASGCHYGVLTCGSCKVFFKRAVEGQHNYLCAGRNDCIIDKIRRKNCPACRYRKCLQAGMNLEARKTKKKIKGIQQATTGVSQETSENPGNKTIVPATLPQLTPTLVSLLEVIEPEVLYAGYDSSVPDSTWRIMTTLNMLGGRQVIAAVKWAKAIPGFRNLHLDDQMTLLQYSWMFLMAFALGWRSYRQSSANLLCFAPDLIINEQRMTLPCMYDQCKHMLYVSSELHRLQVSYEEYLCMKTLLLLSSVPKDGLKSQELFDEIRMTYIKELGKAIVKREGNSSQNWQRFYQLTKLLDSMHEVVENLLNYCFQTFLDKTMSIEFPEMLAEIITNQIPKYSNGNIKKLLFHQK

Take `COc1ccc2c(c1)c(CC(=O)OCC(=O)O)c(C)n2C(=O)c1ccc(Cl)cc1`: the Potency in experiment [1] was more than 20.6 µM. In experiment [2], the Potency entry was “inactive”.
Taken in the same sequence, the figures for `CCCOc1ccc(C(=O)OCCN(CC)CC)cc1N` were more than 20.6 µM and “inactive”.
For `COC(=O)Nc1nc2ccc(Sc3ccccc3)cc2[nH]1`, in that order: more than 20.6 µM and “inactive”.
With `CCn1cc(C(=O)O)c(=O)c2cc(F)c(N3CCNCC3)cc21`, the Potency in experiment [1] is more than 20.6 µM. Moreover, in experiment [2], the Potency entry was “inactive”.
For `CC[C@H](NC(C)C)[C@H](O)c1ccc(O)c2[nH]c(=O)ccc12`, the Potency in experiment [1] was more than 46 µM.
As to `NNC(=O)c1ccncc1`, in [1], the Potency is more than 20.6 µM. Also, the Potency entry in experiment [2], in experiment [3], in [5], in [6] (setting [11]), in [7] and in experiment [8] was “inactive” each time. Besides, in experiment [9], the Potency entry was “inactive”. Also, the activity change, negative = cytotoxicity in [4] was -5.93%. Also, in experiment [10], the call was inactive.
For `COc1cc2ncnc(Nc3cccc(Cl)c3)c2cc1OC`, the Potency in experiment [1] was more than 46 µM. Further, the Potency result in experiment [2] is “inactive”.
Taken in the same sequence, the figures for `NC(=O)c1cccc(N)c1` were more than 46 µM and “inactive”.
For `COC(=O)Nc1nc2ccc(C(=O)c3ccccc3)cc2[nH]1`, in that order: more than 20.6 µM and “inactive”.
Taken in the same sequence, the figures for `Cc1cccc(Nc2ccncc2S(=O)(=O)NC(=O)NC(C)C)c1` were more than 20.6 µM and “inactive”.
Regarding `Nc1ccc(S(=O)(=O)Nc2ccccn2)cc1`, the Potency in [1] was more than 20.6 µM. Further, the Potency result in [2] was “inactive”.
Taken in the same sequence, the figures for `CC1=CC(=O)c2ccccc2C1=O` were more than 20.6 µM and “inactive”.
For `Cc1ccc(S(=O)(=O)N[C@@H](Cc2ccccc2)C(=O)CCl)cc1`, in that order: more than 46 µM and “inactive”.
Taken in the same sequence, the figures for `Nc1[nH]c(=O)ncc1F` were more than 20.6 µM and “inactive”.
With `O=c1oc2c(O)c(O)cc3c(=O)oc4c(O)c(O)cc1c4c23`, the Potency in [1] is more than 46 µM; in experiment [2], 1.26 µM (active).
Taken in the same sequence, the figures for `COc1cnc(NS(=O)(=O)c2ccc(N)cc2)nc1` were more than 20.6 µM and “inactive”.
Take `Cc1cccc(N(C)C(=S)Oc2ccc3ccccc3c2)c1`: the Potency in experiment [1] is more than 20.6 µM.
Consider `CC(C)(Sc1cc(C(C)(C)C)c(O)c(C(C)(C)C)c1)Sc1cc(C(C)(C)C)c(O)c(C(C)(C)C)c1`, for which the Potency in [1] was more than 20.6 µM. Further, the Potency result in [2] was “inactive”.
As to `N[C@@H](Cc1ccc(O)c(O)c1)C(=O)O`, the Potency in [1] is > 46 µM and > 20.6 µM. The Potency result in experiment [2] is “inactive”.
For the compound `OCc1ccc(-c2nn(Cc3ccccc3)c3ccccc23)o1`, the Potency in experiment [1] is more than 46 µM.
`CCCCOc1ccc(CC(=O)NO)cc1`: the Potency in experiment [1] was more than 20.6 µM. In [2], the Potency entry was “inactive”.
For `COc1cc(NS(=O)(=O)c2ccc(N)cc2)nc(OC)n1`, in that order: more than 20.6 µM and “inactive”.
Taken in the same sequence, the figures for `CNNCc1ccc(C(=O)NC(C)C)cc1` were more than 20.6 µM and “inactive”.
On to `Cc1ncc([N+](=O)[O-])n1CCO`, for which the Potency entry in experiment [2], in [3], in experiment [5], in experiment [6] (setting [11]), in experiment [7] and in [8] was “inactive” in each case. Besides, in experiment [9], the Potency result is “inactive”. The activity change, negative = cytotoxicity in experiment [4] was -7.75%. Further, in experiment [10], the result was inactive.
Take `COc1ccc2cc3[n+](cc2c1OC)CCc1cc2c(cc1-3)OCO2`: the Potency is more than 20.6 µM in [1], 1.26 µM (active) in experiment [3] and 1 µM (active) in [4]. For the same compound, the Potency result in [2], in [5], in experiment [6] (setting [11]), in [7], in experiment [8] and in experiment [9] was “inactive” in each case. Moreover, the call in experiment [10] was inactive.
On to `NC(N)=NC(N)=NCCc1ccccc1`, for which the Potency in experiment [1] was more than 20.6 µM. In addition, the Potency entry in [2], in [6] (setting [11]), in [7], in experiment [8] and in [9] was “inactive” throughout. Besides, the activity change, negative = cytotoxicity in [3] was -109% (active). In [10], the outcome was inactive.
On to `CC(=O)[C@H]1CC[C@H]2[C@@H]3CCC4=CC(=O)CC[C@]4(C)[C@H]3CC[C@]12C`, for which the Potency result in [2], in [8] and in [9] was “inactive” in each case. Moreover, the activity change, negative = cytotoxicity in [3] was -96.5% (active) and -82.2% (active); in experiment [4], -129% (active). In experiment [5], the Potency was 39.8 µM (active). In addition, the viability change, negative = cytotoxic in experiment [6] (at 92.2 µM (top of the series)) was -22.5%; in experiment [6] (setting [11]), -101% (active). For the same compound, in experiment [10], the compound was called inactive.
`CCn1cc(C(=O)O)c(=O)c2cc(F)c(N3CCNCC3)nc21`: the Potency result in experiment [2] was “inactive”.
Same read-out and setting: next, `COc1ncnc(NS(=O)(=O)c2ccc(N)cc2)c1OC`: “inactive”.
Take `CC1=NN(c2ccccc2)C(=O)C1`: the Potency in [1] is more than 46 µM. Moreover, the Potency entry in experiment [2], in [3], in experiment [5], in [6] (setting [11]), in [7] and in [8] was “inactive” each time. In experiment [9], the Potency entry is “inactive”. The activity change, negative = cytotoxicity in experiment [4] was -5.02%. The compound was classed as inactive in experiment [10].
